High-throughput results from PubChem.
Shown are actives, neighbours in structure and some others; about 3.2% of the full set was active somewhere.
ERa coact pot – ER-alpha (human) coactivator binding potentiation; P03372; TR-FRET ERalpha-LBD/SRC-Cy5 coactivator binding, 2 h; 100 = basal binding, no effect; coactivator binding (% of control), % at 25.6 µM; actives 1.3% (n = 86,000); AID 639; in the data active means activity above about 200%;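 further: binding measured in presence of low estradiol as agonist stimulus; 0% = peptide alone without receptor and 100% = receptor with peptide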
Target sequence (P03372 whole entry, looked up, the tested form may be a part): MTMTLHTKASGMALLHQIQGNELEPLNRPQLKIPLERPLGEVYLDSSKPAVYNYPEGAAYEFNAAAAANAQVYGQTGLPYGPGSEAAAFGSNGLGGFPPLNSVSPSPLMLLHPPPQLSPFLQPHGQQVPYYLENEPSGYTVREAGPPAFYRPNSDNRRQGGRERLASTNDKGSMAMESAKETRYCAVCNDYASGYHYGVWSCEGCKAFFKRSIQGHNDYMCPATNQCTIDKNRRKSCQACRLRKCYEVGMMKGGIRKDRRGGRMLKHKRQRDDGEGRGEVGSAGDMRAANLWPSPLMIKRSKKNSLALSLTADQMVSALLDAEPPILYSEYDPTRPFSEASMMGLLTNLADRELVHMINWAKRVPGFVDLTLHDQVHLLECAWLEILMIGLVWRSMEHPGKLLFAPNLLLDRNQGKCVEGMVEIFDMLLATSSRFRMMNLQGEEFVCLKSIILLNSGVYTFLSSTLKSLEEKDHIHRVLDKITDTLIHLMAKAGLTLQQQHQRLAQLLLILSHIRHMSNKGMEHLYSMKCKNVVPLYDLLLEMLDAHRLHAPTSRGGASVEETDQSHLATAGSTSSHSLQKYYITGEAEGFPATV
FAK inh – blocks human focal adhesion kinase activity. inhibition, %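 (tested at 7 µM)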. biochemical FAK kinase activity assay. AID 727. Q05397. actives 0.84% (n = 97,000); in the data active means inhibition above about 19%;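 further: 0% = DMSO and 100% = reference compound high control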
ERb SRC1 inh – ER-beta (human) coactivator binding inhibition; Q92731; TR-FRET ER-beta LBD / SRC1-Cy5 peptide binding; receptor agonist-loaded with 1 µM estradiol; inhibition, % at 25.6 µM; actives 1.3% (n = 86,000); AID 633;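 active means compounds whose percent inhibition of the receptor-coactivator binding signal exceeds about 50% in the single-dose screen, limit read from the data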;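 further: 0% = receptor plus peptide wells without compound and 100% = peptide-only wells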
ERa coact inh – blocks coactivator binding to human estrogen receptor alpha; TR-FRET ER-alpha LBD / SRC-1 peptide, estradiol-bound; inhibition, % at 25.6 µM; actives 1.7% (n = 86,000); AID 629; in the data active means inhibition above about 50%;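 further: 0% = receptor plus peptide control and 100% = peptide only without receptor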
Starred values were filed as active, the others as inactive; x = no result shown; [ ] = remark or other dose.

SMILES	ERa coact pot	FAK inh	ERb SRC1 inh	ERa coact inh
COc1ccc(C(=O)Nc2nccs2)cc1OC	109.9	x	2.0	3.6
Cc1cnc(NC(=O)C2COc3ccccc3O2)s1 (configuration not stated)	128.2	6.6	6.5	16.0
Cc1ccc(NC2=C/C(=N\S(=O)(=O)c3cccs3)c3ccccc3C2=O)c(C)c1	117.4	40.8*	3.1	-7.6
COc1ccc(/C=N/OCc2nc3c4c(ncn3n2)Oc2ccc3ccccc3c2C4c2ccccc2)cc1 (configuration not stated)	x	-11.1	x	x
O=C(O)c1cc2nc(-c3ccc(F)cc3)cc(C(F)(F)F)n2n1	60.0	-0.4	35.5	25.1
CC(=O)N(C)C1(c2nnnn2CCOC(=O)Nc2cccc3ccccc23)CCCC1	102.3	4.4	-8.7	1.9
O=C1CN(c2nc3ccccc3n3cnnc23)CC(=O)N1CCc1ccccc1	106.4	-0.7	-1.3	-0.7
O=C(Cn1c(=O)oc2cc(S(=O)(=O)N3CCCC3)ccc21)NC1CCCc2ccccc21 (configuration not stated)	36.1	x	66.6*[fluorescence artefact?]	88.8*[fluorescence artefact?]
CCOC(=O)CN(C(=O)CNC(=O)c1cccs1)C(C(=O)NC1CCCC1)c1cccnc1 (configuration not stated)	x	-1.9	x	x
Cc1ccc(CCN2CC(C(=O)NCCN3CCCCCC3)CC2=O)cc1 (configuration not stated)	117.8	10.5	12.8	34.8
CCOc1ccc(OCC)c(NC(=O)CSc2nnnn2CC)c1	91.2	0.5	0.7	-8.9
COc1cc(OC)nc(NC(=O)C(C)C)n1	110.7	2.2	-6.1	62.1*
Cc1ccccc1OCc1nnc2n1CC(C)S2 (configuration not stated)	111.8	-2.2	-7.2	-5.3
CCOC(=O)N1CCN(CC(=O)N2c3ccccc3CC2C)CC1 (configuration not stated)	93.7	-3.2	-0.5	-0.8
CCCC(=O)Nc1c(C)n[nH]c1C	x	1.2	x	x
Cc1ccc(-c2cc3nc(-c4ccccc4)cc(N4CCC5(CC4)OCCO5)n3n2)cc1	283.7*[fluorescence artefact?]	-0.9	9.1	-11.8
Nc1c(C(=O)NCc2ccco2)sc2nc3c(cc12)C(=O)CCC3	76.7	8.9	85.1*[fluorescence artefact?]	82.4*[fluorescence artefact?]
O=C(O)C1C2C=CC3(CN(Cc4ccco4)C(=O)C13)O2 (configuration not stated)	111.5	0.1	-1.4	97.8*[fluorescence artefact?]
Cc1nn2c(c1-c1ccccc1)NC1=C(C(=O)CCC1)C2c1cccnc1 (configuration not stated)	109.4	x	-1.9	-4.6
Cn1nnnc1Sc1nc(-c2cccnc2)nc2ccccc12	98.3	x	-9.2	-19.6
CC(C)Cn1c(-c2cccs2)nc2ccccc21	84.6	1.3	57.3*	-5.4
CCN(CC)c1cccc(OC2=NS(=O)(=O)c3ccccc32)c1	18.3	4.4	24.6	82.9*[fluorescence artefact?]
CCC(=O)Nc1ccc(S(=O)(=O)Nc2cccnc2)cc1	107.3	-0.5	77.5*[fluorescence artefact?]	-4.3
CCN1C2=C(C(=O)CCC2)C(c2ccc(O)c(Br)c2)C2=C1CCCC2=O	59.1	4.0	60.3*	56.4*[fluorescence artefact?]
CCOc1cc(N2CCOCC2)c(OCC)cc1NC(=O)COc1ncnc2ccccc12	93.2	1.3	-4.5	-4.2
SMILES	ERa coact pot	FAK inh	ERb SRC1 inh	ERa coact inh
CCC(=C(c1ccc(OC)cc1)c1ccc(OC)cc1)c1cn(CC(O)CN2CCN(C)CC2)c2ccccc12 (configuration not stated)	25.9	12.7	36.1	70.3*[fluorescence artefact?]
COc1ccc(-c2nnc(-c3ccc(N(C)C)cc3)o2)cc1	99.5	-0.2	-5.7	-4.0
Cc1c(C(=O)OCc2ccccc2)[nH]c2c1C(=O)CC(c1ccco1)C2 (configuration not stated)	89.5	x	56.4*	55.1*
CC(C)NC(=O)CSc1nc(-c2cccs2)cc(-c2ccccc2)c1C#N	254.5*	-25.4	7.2	11.4
O=C(O)[C@@H](c1ccccc1)N1Cc2ccccc2C1=O	597.4*[fluorescence artefact?]	-1.7	17.1	-17.5
Cc1nn(-c2ccccc2)c(C)c1NC(=O)Cc1cccs1	61.8	x	53.4*	58.9*[fluorescence artefact?]
CCC1(C)NC(=O)N(CC(=O)Nc2sc3c(c2C(N)=O)CCC3)C1=O (configuration not stated)	21.8	x	82.7*[fluorescence artefact?]	75.8*
Cc1[nH]n(-c2ccccc2)c(=O)c1S(=O)(=O)c1ccccc1	100.0	3.9	-5.9	-17.9
CC(=O)c1cccc(S(=O)(=O)N2CCN(c3nc4cc(C)cc(C)c4cc3C#N)CC2)c1	182.6	-5.3	58.5*[fluorescence artefact?]	39.5
O=C1C2C3C=CC(C3)C2C(=O)N1c1cccc2cccnc12 (configuration not stated)	65.1	0.5	51.1*	39.8
COc1ccc(OC)c2sc(NC(=O)C3=COCCO3)nc12	105.6	5.4	-6.8	-2.6
Cc1sc2nc(SCC(=O)NCc3ccco3)n(-c3ccccc3)c(=O)c2c1C	229.1*[fluorescence artefact?]	-41.2	6.0	14.6
O=C(Nc1ccc(Cl)c(Cl)c1)N1CC=CCC1	104.2	x	0.1	1.4
COc1cc(NC(=O)CSc2nc3ccccc3c(=O)n2C)ccc1NC(=O)c1ccco1	128.5	2.3	49.9	62.9*
O=C(CCC(=O)c1cccs1)Nc1nnc(C2CC2)s1	64.5	1.3	41.6	52.4*
CCOC(=O)C=C1CCN(c2ncc(C(F)(F)F)cc2Cl)CC1	x	-0.4	x	x
COC(=O)c1ccc(NC(=O)CSc2nnc(-c3ccccc3)n2C)cc1	121.9	-1.1	0.2	6.1
COc1ccc(CN2CC(C(=O)NCCCN3CCCCCC3)CC2=O)cc1 (configuration not stated)	202.6*[fluorescence artefact?]	5.1	22.0	25.4
CC(C)CC(c1nnnn1Cc1ccccc1)N1CCN(C(=O)c2ccco2)CC1 (configuration not stated)	117.1	-5.8	4.7	-7.8
COc1cc(NC(=O)CN(c2ccc(C)cc2)S(=O)(=O)c2c(C)nn(C)c2C)cc(OC)c1	95.2	2.5	-4.4	1.6
CCNC(=O)CC1C(=O)N(c2ccc(F)cc2)C(=O)N1Cc1ccc(OC)cc1 (configuration not stated)	138.1	5.2	-2.6	54.7*[fluorescence artefact?]
Cc1nnc(NC(=O)Cc2cccs2)s1	50.4	6.5	72.6*[fluorescence artefact?]	74.2*
CCCC(=O)Nc1c(C)nn(C(=O)CCC)c1C	277.8*[fluorescence artefact?]	4.9	3.0	5.2
Cc1nc2ccc3nc(NC(=O)C4COc5ccccc5O4)sc3c2s1 (configuration not stated)	279.1*	x	14.9	5.2
COCCOC(=O)c1[nH]c2c(c1C)C(=O)CC(c1ccco1)C2 (configuration not stated)	138.8	x	50.0	51.3*
SMILES	ERa coact pot	FAK inh	ERb SRC1 inh	ERa coact inh
Cc1c(C(=O)N2CCN(c3ccccc3)CC2)sc2ncnc(N3CCN(c4ccccc4)CC3)c12	399.9*[fluorescence artefact?]	-0.5	8.4	1.7
CCOC(=O)c1c(NC(C)=O)sc2c(O)c(CN3CCN(CC)CC3)ccc12	199.9	2.9	43.9	53.7*[fluorescence artefact?]
Cn1c(=O)c2c(nc(NCc3ccccc3)n2CC(=O)NCc2ccccc2)n(C)c1=O	x	-5.3	x	x
Cn1c(SCC(=O)N2CCOCC2)nc2cccnc21	435.1*[fluorescence artefact?]	0.6	22.3	19.2
CCCSC(=O)N(CC)CC(=O)Nc1c(CC)cccc1CC	x	0.1	x	x
CCOC(=O)C1=C(c2ccccc2)O/C(=C(\C(=O)OC)C(F)(F)F)S1	270.2*[fluorescence artefact?]	-3.2	9.5	8.2
CCNC(=S)N/N=C1\C(=O)c2cccc3cccc1c23	x	3.2	x	x
